This is an account of results in PubChem BioAssay (NCI).

Among the test systems are HCT-15 colon; HT29 colon; SNB-75 CNS; SNB-19 CNS; U251 CNS; PC-3 prostate; SK-MEL-5 melanoma; UACC-62 melanoma; LOX IMVI melanoma; SK-MEL-28 melanoma; EKVX NSCLC; SN12C renal; UO-31 renal; TK-10 renal; ACHN renal; CAKI-1 renal; A498 renal; CCRF-CEM leukemia; MOLT-4 leukemia; SK-MEL-2 melanoma.
Common to all, as to test: NCI-60 one-dose screen, 48 h (100 = growth as untreated, 0 = no growth, -100 = all killed)
Common to all, as to settings: 10 µM

Compounds without any hit were thinned out: in the full panel of roughly 83,000, 20% have a hit.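 Treatment: one concentration, 48 hours, 96-well format. Scoring: percent growth, with anything below 10 considered active.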 A number with no mark means an inactive call. The source made the active and inactive calls.

Regarding `COc1ccc(/C=C/C(=O)c2ccc(NC(=O)CN3C(=O)NC(C)(c4ccccc4)C3=O)cc2)cc1` (stereo not drawn), the growth in the assay with HCT-15 colon was 75.7%; with HT29 colon it was 67.6%; with SNB-75 CNS it was 96.8%; with SNB-19 CNS, 91.8%; in the assay on U251 CNS, 67.7%; in the assay with PC-3 prostate, 61.4%. Besides, the growth is 60.1% in the assay on SK-MEL-5 melanoma; 50% with UACC-62 melanoma; 56.5% in the assay on LOX IMVI melanoma; 93.8% with SK-MEL-28 melanoma; 91% in the assay on EKVX NSCLC; 95.3% in the assay with SN12C renal. In addition, the growth in the assay on UO-31 renal is 56.8%; in the assay with TK-10 renal it was 109%; in the assay on ACHN renal, 84.5%; in the assay on CAKI-1 renal, 79%; in the assay with A498 renal it was 119%; with CCRF-CEM leukemia it was 78.3%. Further, the growth with MOLT-4 leukemia was 49.7%.
Consider `O=C1Nc2cc(-c3ccc(NC(=O)c4cccs4)cc3)ccc2/C1=C/c1ccc[nH]1`, for which the growth in the assay with HCT-15 colon is 47.6%; in the assay with HT29 colon, 71.1%; in the assay with SNB-75 CNS it was 138%; in the assay with SNB-19 CNS, 87.1%; with U251 CNS it was 65.9%; in the assay with PC-3 prostate, 65.6%. The growth in the assay with SK-MEL-5 melanoma is 63.6%; in the assay on UACC-62 melanoma, 80.8%; with LOX IMVI melanoma it was 55.7%; in the assay on SK-MEL-28 melanoma, 101%; in the assay with EKVX NSCLC, 55.2%; with SN12C renal, 65.3%. The growth in the assay on UO-31 renal was 82.1%; in the assay on TK-10 renal, 112%; in the assay on ACHN renal, 82%; with A498 renal it was 151%; with CCRF-CEM leukemia, 41.8%; in the assay on MOLT-4 leukemia, 37.4%.
Turning to `Brc1ccc(N/N=C/c2c[nH]c3ccccc23)nc1`, the growth in the assay on HCT-15 colon was 8.57% (active); in the assay on HT29 colon, 14%; in the assay on SNB-75 CNS, 26.7%; with SNB-19 CNS it was 43.9%; in the assay on U251 CNS it was 19.9%; with PC-3 prostate, 20%. Besides, the growth is 51.8% in the assay on SK-MEL-5 melanoma; 54.8% with UACC-62 melanoma; -2.43% (active) in the assay on LOX IMVI melanoma; 63.6% with SK-MEL-28 melanoma; 24.4% in the assay on EKVX NSCLC; 15.3% in the assay with SN12C renal. The growth is 2.76% (active) in the assay with UO-31 renal; 70% in the assay with TK-10 renal; 27.5% in the assay with ACHN renal; 25.9% with CAKI-1 renal; 43% with A498 renal; 6.57% (active) in the assay on CCRF-CEM leukemia. Also, the growth with MOLT-4 leukemia was 18%.
As for `COc1ccc(-c2cc(C(=O)N=Nc3c(O)[nH]c4ccccc34)c3ccccc3n2)cc1`, the growth was -83.1% (active) with HCT-15 colon; -15.1% (active) in the assay with HT29 colon; 53.7% in the assay on SNB-75 CNS; -38.8% (active) with SNB-19 CNS; -67.6% (active) with U251 CNS; 2.92% (active) in the assay with PC-3 prostate. Also, the growth in the assay with SK-MEL-5 melanoma was 47.3%; in the assay on UACC-62 melanoma, 39.5%; with LOX IMVI melanoma, -73.6% (active); with SK-MEL-28 melanoma, -41% (active); in the assay on EKVX NSCLC, -12.7% (active); in the assay on SN12C renal it was -38.8% (active). Also, the growth in the assay with UO-31 renal is 24.5%; in the assay on TK-10 renal, 19.2%; with ACHN renal it was -64.2% (active); in the assay with CAKI-1 renal it was -58.8% (active); in the assay on A498 renal it was 112%; in the assay with CCRF-CEM leukemia it was 49%. For the same compound, the growth in the assay on MOLT-4 leukemia is 45.1%.
For `COc1cc(NC(=O)c2cc(-c3ccc(F)cc3F)ccc2O)cc(OC)c1OC`, the growth in the assay with HCT-15 colon is 41.1%; with HT29 colon it was 110%; in the assay with SNB-75 CNS it was 40.9%; in the assay with SNB-19 CNS, 31.1%; in the assay with U251 CNS it was 32.6%; in the assay with PC-3 prostate, 21.9%. The growth is -15.7% (active) in the assay with SK-MEL-5 melanoma; 0.606% (active) in the assay with UACC-62 melanoma; 55.3% in the assay on LOX IMVI melanoma; 25% in the assay on SK-MEL-28 melanoma; 50% with EKVX NSCLC; 18.6% with SN12C renal. Moreover, the growth is 9.27% (active) with UO-31 renal; 33% with TK-10 renal; 55.9% in the assay on ACHN renal; 30.6% in the assay with CAKI-1 renal; -1.46% (active) in the assay on A498 renal; 25.6% in the assay on CCRF-CEM leukemia. For the same compound, the growth in the assay on MOLT-4 leukemia was 10.6%.
As for `O=C(Nc1ccc(OCc2ccccc2)cc1)Nc1ccc(Cl)c(C(F)(F)F)c1`, the growth is 9.69% (active) with HCT-15 colon; 6.91% (active) with HT29 colon; -20.2% (active) with SNB-75 CNS; 8.37% (active) in the assay on SNB-19 CNS; -10.2% (active) with U251 CNS; -0.967% (active) in the assay with PC-3 prostate. In addition, the growth with SK-MEL-5 melanoma was -96.6% (active); in the assay on UACC-62 melanoma it was 14.1%; in the assay on LOX IMVI melanoma, -25.1% (active); with SK-MEL-28 melanoma, 14.3%; with EKVX NSCLC, 5.04% (active); in the assay on SN12C renal, 2.86% (active). The growth in the assay on UO-31 renal was -1.46% (active); in the assay with TK-10 renal it was 21%; in the assay with ACHN renal it was 0.776% (active); with CAKI-1 renal, 3.68% (active); in the assay with A498 renal it was -15.1% (active); with CCRF-CEM leukemia, -23.4% (active).
`COc1ccc(-c2cc(-c3cc(C(=O)c4ccccc4)n4ccc(C)cc34)nc(N)c2C#N)cc1`: the growth in the assay with HCT-15 colon was 78%; in the assay on HT29 colon, 75%; in the assay on SNB-75 CNS it was 91.5%; in the assay with SNB-19 CNS it was 45.1%; in the assay with U251 CNS, 45.4%; in the assay with PC-3 prostate it was 63.5%. Moreover, the growth in the assay on SK-MEL-5 melanoma was 67.7%; with UACC-62 melanoma, 64.6%; in the assay on LOX IMVI melanoma, 51.3%; in the assay with SK-MEL-28 melanoma, 87.6%; in the assay on EKVX NSCLC it was 81.2%; in the assay on SN12C renal, 70%. The growth in the assay with UO-31 renal is 65%; in the assay with TK-10 renal it was 92.4%; in the assay on ACHN renal it was 56.4%; in the assay with CAKI-1 renal it was 69.9%; in the assay with A498 renal it was 127%; in the assay on CCRF-CEM leukemia, 98.3%. Further, the growth in the assay on MOLT-4 leukemia is 93.8%.
As to `CCN1CCN(c2ccc(NC(=O)Nc3ccc(-c4cc(C(=O)NC(C)C)c5ncccc5n4)cc3)cc2C(F)(F)F)CC1`, the growth with HCT-15 colon is -93.5% (active); in the assay on HT29 colon it was -82.3% (active); in the assay on SNB-75 CNS, -94.3% (active); in the assay with SNB-19 CNS it was -81.7% (active); in the assay with U251 CNS, -89.5% (active); with PC-3 prostate it was -55.3% (active). The growth in the assay on SK-MEL-5 melanoma was -100% (active); in the assay on UACC-62 melanoma it was -93.3% (active); in the assay with LOX IMVI melanoma, -100% (active); with SK-MEL-2 melanoma it was -71% (active); with EKVX NSCLC it was -91.5% (active); with SN12C renal, -94.3% (active). Besides, the growth in the assay with UO-31 renal was -94.5% (active); in the assay on TK-10 renal, -92.7% (active); in the assay with ACHN renal, -93.1% (active); in the assay on CAKI-1 renal, -95.2% (active); with A498 renal, -99.1% (active); in the assay on CCRF-CEM leukemia it was -44.5% (active).
For the compound `c1ccc(C(=C(c2ccc(OCCN3CCCCC3)cc2)c2ccc(OCCN3CCCCC3)cc2)C2CCCC2)cc1`, the growth in the assay on HCT-15 colon is 34.6%; with HT29 colon, -96.2% (active); in the assay with SNB-75 CNS, -24.5% (active); with SNB-19 CNS, -96.8% (active); with U251 CNS, -96.4% (active); in the assay with PC-3 prostate, -37.1% (active). The growth in the assay with SK-MEL-5 melanoma is -100% (active); in the assay with UACC-62 melanoma, -97.1% (active); in the assay with LOX IMVI melanoma, -100% (active); with SK-MEL-28 melanoma it was -75.6% (active); in the assay on EKVX NSCLC, 21.4%; in the assay with SN12C renal, -8.67% (active). The growth in the assay with UO-31 renal was 89.5%; with TK-10 renal it was 16.6%; with ACHN renal, 80.3%; with CAKI-1 renal, 76.1%; in the assay with A498 renal it was 102%; in the assay on CCRF-CEM leukemia, -60.4% (active).
In the case of `COc1ccccc1[C@H]1C(C(=O)c2ccc(O)cc2)C2(N[C@@H]1c1ccccc1)C(=O)Nc1ccc(Br)cc12` (stereo partly drawn), the growth was 34.4% in the assay on HCT-15 colon; -9.98% (active) with HT29 colon; 41% in the assay on SNB-75 CNS; 49.3% with SNB-19 CNS; 26.1% with U251 CNS; 23.2% with PC-3 prostate. Also, the growth in the assay with SK-MEL-5 melanoma is 26.4%; in the assay on UACC-62 melanoma, 38.1%; in the assay with LOX IMVI melanoma, -39.3% (active); with SK-MEL-28 melanoma it was 60%; with EKVX NSCLC, 30%; in the assay with SN12C renal, 25%. The growth in the assay on UO-31 renal was 27.9%; in the assay with TK-10 renal, 51%; in the assay with ACHN renal, 31.9%; with CAKI-1 renal, 18.7%; in the assay on A498 renal, 37.4%; in the assay on CCRF-CEM leukemia, 22%. For the same compound, in the assay with MOLT-4 leukemia, the growth was -9.09% (active).
For the compound `CCN1CCN(Cc2ccc(C(=O)Nc3cccc(-c4cn(-c5ccc6oc(=O)ccc6c5)nn4)c3)cc2C(F)(F)F)CC1`, the growth was -100% (active) in the assay with HCT-15 colon; -100% (active) in the assay on HT29 colon; -33.2% (active) in the assay with SNB-75 CNS; -100% (active) in the assay on SNB-19 CNS; -100% (active) with U251 CNS; -40.8% (active) in the assay on PC-3 prostate. Also, the growth in the assay with SK-MEL-5 melanoma, with UACC-62 melanoma, in the assay with LOX IMVI melanoma, with SK-MEL-28 melanoma, in the assay with EKVX NSCLC and in the assay on SN12C renal was -100% (active) each time. For the same compound, the growth is -100% (active) in the assay with UO-31 renal; -100% (active) with TK-10 renal; -100% (active) in the assay on ACHN renal; 8.59% (active) in the assay on CAKI-1 renal; -100% (active) in the assay on A498 renal; -21% (active) with CCRF-CEM leukemia. Further, the growth in the assay on MOLT-4 leukemia is -29.8% (active).
Take `COc1ccc(/C(CSc2nnc(-c3c[nH]c4ccccc34)n2-c2ccccc2)=N/O)cc1`: the growth was 15.3% in the assay on HCT-15 colon; 32% in the assay on HT29 colon; 63.3% with SNB-75 CNS; 40.3% with SNB-19 CNS; 39.4% in the assay on U251 CNS; 23.1% in the assay with PC-3 prostate. Further, the growth with SK-MEL-5 melanoma was -10.2% (active); in the assay with UACC-62 melanoma it was 31.4%; in the assay on LOX IMVI melanoma, -78.2% (active); with SK-MEL-2 melanoma, 5.87% (active); in the assay on EKVX NSCLC, 15.1%; with SN12C renal, 45.8%. Moreover, the growth with UO-31 renal was 18.2%; in the assay on TK-10 renal, 42.7%; in the assay on ACHN renal it was 22.3%; with CAKI-1 renal it was 20.1%; in the assay with A498 renal, 69.8%; in the assay on CCRF-CEM leukemia it was 16.5%.
